The campaign covered roughly 13,000 compounds. About 3,200 (25%) showed an effect of 50% or more. The list shows a part of the results. Square brackets hold non-standard residues; d marks the D form. Peptide text beside a SMILES is read from it. * marks the point of attachment. Butanoyl(4-(4-HOPh)) = O=C(CCCc1ccc(O)cc1)*
The compounds below were run on P. falciparum stage V gametocytes. Settings: 48 h, 5 µM; inhibitor.
Design: BacTiter-Glo ATP luminescence viability of purified stage V gametocytes in 384-well plates, per cent inhibition versus DMSO

SMILES | % Inhibition [%]
CN1CCN(c2ccnc3ccc(NC(=O)Cc4ccc(-c5ccncc5)c5ccccc45)cc23)CC1 [TCMDC-139256] | 19.54
COc1ccc(CNc2ccnc(-n3cnc4cc(C)c(C)cc43)n2)cc1Cl [TCMDC-135878] | 49.39
O=[N+]([O-])c1cccc(-c2ccc(C=NNc3cc(N4CCCC4)nc(N4CCCC4)n3)o2)c1 [TCMDC-124053] | 34.95
Cc1ccc(C(=O)c2oc3ccc4c(C)cc(=O)oc4c3c2C)cc1 [TCMDC-125583] | -7.355
COc1ccc(COc2c(OC)cc(Cc3cnc(N)nc3N)cc2OC)cc1 [TCMDC-138619] | 7.542
COc1cccc(C(NC(=O)c2ccccc2)c2ccc3cccnc3c2O)c1 (centres unmarked) [TCMDC-125755] | 75.54
CN1CCC(NCc2ccc(-c3ccc(Cl)cc3)cc2)CC1 [TCMDC-141355] | 54.41
Cc1nc(-c2cccc(C(=O)Nc3cnc4ccccc4c3)c2)no1 [TCMDC-135810] | 8.288
CC(C)(C)c1ccc(CN2CCCCC(NC(=O)c3cc(-c4ccccc4F)cs3)C2)cc1 (centres unmarked) [TCMDC-134465] | 82.77
Cc1c(C(=O)C2CC2CN2CCC(N3CCCCC3)CC2)sc2ccccc12 (stereo not drawn) [TCMDC-132576] | 19.76
COc1cc(-c2nc(-c3ccccc3)c(-c3ccccc3)[nH]2)ccc1OCCN(C)C [TCMDC-137716] | -85.41
Cc1cc(C(=O)Nc2ccc3c(ccn3C3CCCN(Cc4ccc(C(F)(F)F)cc4F)CC3)c2)no1 (stereo not drawn) [TCMDC-135088] | 41.42
CN(C)S(=O)(=O)n1ncc2c3c(N)nc(N)nc3ccc21 [TCMDC-131933] | 29.56
COC(=O)Cn1c(C2CCN(CC3CCC(NC(=O)/C=C/c4ccc(Cl)c(Cl)c4)CC3)CC2)nc2ccccc21 (centres unmarked) [TCMDC-140297] | -20.25
CCCCCCOc1ccc(C(=O)NCCC2CCN(CCCCCNC(=O)C=Cc3ccc(Cl)c(Cl)c3)CC2)cc1 [TCMDC-139569] | 13.58
O=[N+]([O-])c1cccc(S(=O)(=O)N2CCN(CC(O)COc3ccc(-c4ccccc4)cc3)CC2)c1 (stereo not drawn) [TCMDC-125015] | -58.05
CC1(CCN2CCC(c3c[nH]c4cnccc34)CC2)CCCc2c(Br)cccc2C1=O (stereo not drawn) [TCMDC-141171] | 95.16
Cc1cccc2[nH]c(-c3cccc(-c4ccc(NC(=O)c5cnn6cccnc56)cc4)c3)nc12 [TCMDC-136868] | -35.86
CC(=O)Nc1ccc(CN2Cc3ccc(NC(=O)Nc4ccc(Oc5ccccc5)cc4)cc3C2)s1 [TCMDC-141756] | -76.53
O=[N+]([O-])c1ccc2c(c1)c1ccccc1n2Cc1ccccc1O [TCMDC-124344] | 66.38
CC(C)(CNCc1cccc(Oc2ccccc2)c1)c1nc(-c2ccc(Cl)c(O)c2)c(-c2ccnc(N)n2)[nH]1 [TCMDC-141167] | 23.98
CC(C)=CCc1c(-c2ccc(O)cc2O)oc2c3c(cc(O)c2c1=O)OC(C)(C)C=C3 [TCMDC-124149] | 26.1
CC(C)c1cccc(OCC2CCN(c3ncc(C(=O)NC4CC4)cc3Cl)CC2)c1 [TCMDC-134260] | -10.41
CCCC(C)NC[C@@H](O)[C@H](Cc1ccccc1)NC(=O)c1cc(NCC)cc(N2CCCCS2(=O)=O)c1 (stereo partly drawn) [TCMDC-135226] | 61.06
c1cc(Cc2ccc(Nc3c4ccccc4nc4ccccc34)cc2)cc(Nc2c3ccccc3nc3ccccc23)c1 [TCMDC-137793] | 84.71

SMILES | % Inhibition [%]
COc1ccc(CNCc2ccsc2)cc1-c1ccc(OC)c(S(=O)(=O)NCCN2CCCC2)c1 [TCMDC-132296] | 104.6
COc1cc2c(cc1OC)CC(NCCCCCCNCCc1ccc(Cl)cc1)CC2 (stereo not drawn) [TCMDC-132038] | 103.4
CCNc1cc(C(=O)N[C@@H](Cc2ccccc2)[C@H](O)CNC2CCC(F)(F)CC2)c(F)c(N2CCCCS2(=O)=O)c1 [TCMDC-135448] | 35.59
COc1ccc(Oc2ccccc2CNCC2CCN(CC3CCCCC3)CC2)cc1 [TCMDC-141413] | 81.97
O=C(Nc1ccncc1)Nc1ccc2c(c1)CCN(C1CCC1)CC2 [TCMDC-135949] | 33.65
CC(C)(C)c1ccc(NC(=O)c2ccc(CN3CCCN(Cc4cccc(O)c4)CC3)cc2)cc1 [TCMDC-136433] | -12.56
O=C(Nc1ccc(OC2CCN(Cc3ccccc3)C2)c(Cl)c1)c1ccsc1 (centres unmarked) [TCMDC-133969] | -1.877
CCCCc1cc(NCC)nc(Nc2cccc(OC)c2)n1 [TCMDC-133993] | 0.878
Cc1cc(-c2cccc(CNCCc3ccc(Cl)cc3)c2)cnc1N [TCMDC-138091] | 14.17
COc1ccc2ncc(F)c([C@H](O)CN3CCC(NCc4ccc5c(c4)OCCO5)CC3)c2c1 [TCMDC-135828] | -2.76
O=C(Nc1ccc(-c2nc3ccccc3[nH]2)cc1)c1ccc(S(=O)(=O)N2CCCCC2)cc1 [TCMDC-125834] | -22.63
O=C(Cc1ccccn1)Nc1cccc(-c2cccc(-c3nc4ccc(C(F)(F)F)cc4[nH]3)c2)c1 [TCMDC-132177] | -14.6
C=CCc1c(C(=O)NCC23CC4CC(CC(C4)C2)C3)[nH]c2ccccc2c1=O [TCMDC-136371] | -9.366
Cc1cccc2[nH]c(-c3cccc(-c4ccc(NC(=O)CN5CCN(C)CC5)cc4)c3)nc12 [TCMDC-136983] | 81.12
O=C(CSc1nccn1Cc1ccco1)Nc1cc(C(F)(F)F)ccc1Cl [TCMDC-125134] | 10.58
N#Cc1ccc(-n2cc(C(=O)Nc3ccc4c(c3)CCN(C3CCC3)CC4)c(C(F)(F)F)n2)cc1 [TCMDC-136080] | 23.35
COc1cccc(NC(=O)c2cc(Br)cc(N3CCN(c4ccncc4)CC3)c2)c1 [TCMDC-135146] | 1.077
C[C@H](CNc1ccnc(Nc2ccc3[nH]c(=O)[nH]c3c2)n1)c1ccccc1 [TCMDC-136804] | -43.48
CCOc1ccccc1CNc1nccc(NCc2ccc(Cl)cc2Cl)n1 [TCMDC-135115] | 39.1
CC(CN1CCN(C)CC1)C(=O)Nc1ccc(-c2cccc(-c3nc4ccc(F)cc4[nH]3)c2)cc1 (centres unmarked) [TCMDC-137143] | 97.96
O=C(CNC1CCCCC1)c1ccc(O)c(O)c1 [TCMDC-123961] | 59.16
O=C(NCC(=O)N1CCC[C@H]1C(=O)O)[C@@H](Cc1ccccc1)NC(=O)[C@@H]1CCCN1C(=O)CCCc1ccc(O)cc1 [TCMDC-141970] ({Butanoyl(4-(4-HOPh))}-P[dF]GP-OH) | -16.67
O=C(Nc1ccc(Cl)cc1Cl)NC1CCN(CCCCCNC(=O)C2CC2c2ccc(Cl)c(Cl)c2)CC1 (stereo not drawn) [TCMDC-136257] | 1.836
COc1cc(F)c2ncc(Cl)c(CCN3CCC(NCc4cc5c(cn4)OCCO5)CC3)c2c1 [TCMDC-134284] | 7.425
Cc1ccc(-c2ccc(Cl)cc2Oc2cnc(N)nc2N)o1 [TCMDC-132599] | 4.58

SMILES | % Inhibition [%]
COc1c(Br)cc(Br)cc1C(C)=O [TCMDC-123841] | -7.365
O=C(Nc1cccc(-c2ccc(-c3nc4ccccc4[nH]3)cc2)c1)c1cnn2cccnc12 [TCMDC-136866] | -17.05
Cc1ccc2cc(NC(=O)CCCCCCCON3C(N)=NC(N)=NC34CCCCC4)ccc2n1 [TCMDC-140377] | 0.7997
COc1ccc(-c2cccc(NC(=O)c3cccc(C#N)c3)c2)cc1CN1CCNCC1 [TCMDC-132620] | 19.71
COc1ccc2nc(C)cc(NN=Cc3cccc([N+](=O)[O-])c3)c2c1 [TCMDC-123972] | 49.98
CC(C)CNc1c2c(nc3cnn(-c4c5c(nc6cn[nH]c46)CCCC5)c13)CCCC2 [TCMDC-131555] | -4.273
COc1cc2nc(N3CCC(CNC(=O)c4ccc(-c5ccc(C(=O)N(C)C)cc5O)cc4)CC3)nc(N)c2cc1OC [TCMDC-138752] | 72.56
CC12CCC(CN(CC(O)Cn3c4ccccc4c4cc(I)ccc43)C1)C2(C)C (centres unmarked) [TCMDC-124075] | -73.11
CCCCCCN1CCC(NCc2ccc(Cl)cc2)CC1 [TCMDC-141666] | 71.31
COc1cccc(NC(=O)[C@H](C)n2c(=O)[nH]c3ccccc3c2=O)c1 [TCMDC-124998] | 68.49
C[C@@H](CC1CCCCC1)OC(=O)N(C)[C@@H]1CCN(C#N)C1 [TCMDC-138502] | 39.73
COc1cccc(-c2ccc(O)c(CNCCc3cccc(F)c3)c2)n1 [TCMDC-124645] | 3.898
CN1CCCN(Cc2ccc(-c3ccc(NC(=O)c4ccc(C#N)cc4)cc3)cc2)CC1 [TCMDC-132588] | 15.04
CCCCCCCCCCNCC(O)c1ccc(O)c(C(=O)OC)c1 (stereo not drawn) [TCMDC-132043] | 1.141
O=C(Nc1ccc2nc3n(c(=O)c2c1)CCCCC3)C(=O)N1CCC(Cc2ccccc2)CC1 [TCMDC-125294] | -23.73
CN(CCCNC(=S)NC12CC3CC(CC(C3)C1)C2)CCCNc1ccnc2cc(Cl)ccc12 [TCMDC-137885] | 114.9
COc1cccc(CNC[C@@H](O)[C@H](Cc2ccccc2)NC(=O)c2cc(NC(C)C)cc(N3CCCCS3(=O)=O)c2)c1 [TCMDC-135205] | 28.03
O=C(Nc1ccc2c(c1)CCN2C1CCN(Cc2ccc(O)cc2)C1)c1ccco1 (centres unmarked) [TCMDC-135066] | -16.31
Cc1ccccc1C(=O)Nc1cccc(-c2nc3ncccn3c2C)c1 [TCMDC-125138] | 25.46
Cc1cc([N+](=O)[O-])ccc1N1CCN(CCCCNC(=O)c2ccc(NC(=O)c3ccc(Cl)cc3)cc2)CC1 [TCMDC-138261] | 16.06
Cc1ccccc1C1CCN(C2CCC(NC(=O)c3cncc(-c4ccccc4)c3)CC2)CC1 (stereo not drawn) [TCMDC-134111] | -71.64
COc1ccc2nccc([C@@H](O)CN3CCC(NCc4nc5c(OCc6ccccc6)cccc5[nH]4)CC3)c2c1 [TCMDC-141083] | 34.25
CS(=O)(=O)CCNc1cc(N2CCc3ncnc(Nc4ccc(OCc5cccc(F)c5)c(Cl)c4)c3C2)ncn1 [TCMDC-135477] | 58.91
CCCNC(=O)c1ccnc(-c2ccc(CNC3Cc4ccccc4C3)cc2)c1 [TCMDC-134255] | 1.364

Reference: article PMC4552634, “A New Set of Chemical Starting Points with Plasmodium falciparum Transmission-Blocking Potential for Antimalarial Drug Discovery” (PLoS ONE, 2015)
